# Results reported in PubChem BioAssay (NCATS).
# Values without a mark were called inactive. Inconclusive results are not listed. Where a call stands in place of a potency, no number is given. The source made the active and inactive calls. Unless noted, calls follow the shape of the dose curve; as a rule, active = well fitted curve in either direction with a large enough effect (not every such curve was filed as active); inconclusive = small, poorly fitted or top-dose-only effect, or another doubt; inactive = flat fitted curve, though single readings scatter.
# Tests used:
# [1] = AP1 Signaling Pathway (AID 357); settings: ME-180 AP-1-bla reporter, EGF-induced, beta-lactamase ratio, 5 h; at 7.69 µM (top of the series) unless noted;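 also: ME-180 reporter cells stimulated with EGF at its EC50 level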
# Procedure, shortened: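 Read-out was the 460nm/530nm emission ratio (excitation 405nm) after CCF4 loading for 2.5 hours at room temperature. Cells carried an AP-1-driven beta-lactamase reporter, were stimulated with EC50 EGF plus compound for 5 hours, and AC50 values came from titrations.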
# [2] = molecular target: Cytochrome P450 1A2 (Homo sapiens) (UniProt P05177); test: p450-cyp1a2 (AID 410; calls by dose curve; also: potency is read from the fitted curve at half-maximal effect)
# Cytochrome P450 1A2 (Homo sapiens), sequence (P05177 whole entry, looked up): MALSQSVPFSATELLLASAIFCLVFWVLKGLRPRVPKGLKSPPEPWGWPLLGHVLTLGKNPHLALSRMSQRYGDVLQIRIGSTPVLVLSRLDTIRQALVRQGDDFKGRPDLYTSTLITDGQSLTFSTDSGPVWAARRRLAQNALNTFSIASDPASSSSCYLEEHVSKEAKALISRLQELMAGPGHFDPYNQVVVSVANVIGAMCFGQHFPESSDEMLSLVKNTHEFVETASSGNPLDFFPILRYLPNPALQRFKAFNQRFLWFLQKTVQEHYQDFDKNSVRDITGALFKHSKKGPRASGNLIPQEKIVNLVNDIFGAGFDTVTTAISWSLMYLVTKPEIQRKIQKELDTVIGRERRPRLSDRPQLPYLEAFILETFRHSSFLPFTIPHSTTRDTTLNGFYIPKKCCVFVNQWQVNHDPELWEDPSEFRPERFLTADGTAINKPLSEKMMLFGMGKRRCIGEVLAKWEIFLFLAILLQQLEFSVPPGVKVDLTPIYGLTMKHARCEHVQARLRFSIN
# Procedure, shortened: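 Human CYP1A2 (20nM) demethylated Luciferin-ME at its Km (100uM) in 100mM KPO4. After 10 min compound preincubation, NADPH regeneration ran the reaction 60 min at room temperature. Luciferin was read by luminescence, normalized to 57 uM furafylline.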
# [3] = NFAT Signaling Pathway (AID 444); settings: Jurkat NFAT-bla M1, carbachol, beta-lactamase ratio, 5 h; at 7.69 µM (top of the series) unless noted;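 also: carbachol stimulus at about its EC50 of 1 µM final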
# Procedure, shortened: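 Jurkat cells carrying an NFAT-driven β-lactamase reporter and co-transfected muscarinic M1 receptor were treated with compound plus carbachol (1 uM final, an EC50 level) for 5 h at 37 °C. CCF4 loading followed for 1 h at RT; 460/530 nm ratio gave %activity.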
# [4] = Stat Signaling Pathway (AID 446); settings: ME-180 (cervical carcinoma) SIE beta-lactamase reporter, IL-6 stimulated, 5 h; at 7.69 µM (top of the series) unless noted;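 also: ME-180 cervical cancer cells given 40 pM IL-6 alongside compound; SIE-controlled beta-lactamase reporter measured as 460/530 nm FRET emission ratio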
# Procedure, shortened: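 IL-6/STAT signaling read in ME-180 cells via an SIE beta-lactamase reporter. Stimulus was 40 pM IL-6 (its AC50) for 5 hrs, so both activation and inhibition register.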
# [5] = molecular target: Glucocorticoid receptor (Homo sapiens) (UniProt P04150); test: GR-GFP Redistribution (AID 450;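 active = compounds whose dose series gives a full or clear partial fitted curve of increased nuclear translocation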; also: potency is read from the fitted curve at half-maximal effect); settings: U2OS GR-GFP nuclear translocation, laser cytometry, 2 h
# Glucocorticoid receptor (Homo sapiens), sequence (P04150 whole entry, looked up, the tested form may be a part): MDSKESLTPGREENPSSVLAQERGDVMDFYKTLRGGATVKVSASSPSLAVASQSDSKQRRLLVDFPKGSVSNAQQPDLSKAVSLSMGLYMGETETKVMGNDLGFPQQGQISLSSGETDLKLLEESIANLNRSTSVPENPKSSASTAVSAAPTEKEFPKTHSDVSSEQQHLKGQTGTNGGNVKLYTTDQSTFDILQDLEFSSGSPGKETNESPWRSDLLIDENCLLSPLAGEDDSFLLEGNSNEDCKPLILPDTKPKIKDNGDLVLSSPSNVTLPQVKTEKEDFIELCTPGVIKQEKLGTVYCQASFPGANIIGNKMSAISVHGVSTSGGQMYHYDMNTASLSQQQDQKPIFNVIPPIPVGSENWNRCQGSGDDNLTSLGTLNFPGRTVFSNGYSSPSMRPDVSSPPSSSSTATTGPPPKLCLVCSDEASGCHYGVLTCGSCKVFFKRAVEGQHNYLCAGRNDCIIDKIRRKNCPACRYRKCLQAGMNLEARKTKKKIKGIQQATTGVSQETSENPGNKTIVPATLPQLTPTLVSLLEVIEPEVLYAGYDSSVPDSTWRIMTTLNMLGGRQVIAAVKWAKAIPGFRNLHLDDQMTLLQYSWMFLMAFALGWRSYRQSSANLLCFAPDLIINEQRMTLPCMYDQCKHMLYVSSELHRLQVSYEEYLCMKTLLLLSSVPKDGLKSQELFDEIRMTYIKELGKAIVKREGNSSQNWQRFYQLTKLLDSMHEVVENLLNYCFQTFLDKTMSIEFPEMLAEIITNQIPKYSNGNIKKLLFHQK
# [6] = molecular target: 3',5'-cyclic-AMP phosphodiesterase 4B (Homo sapiens) (UniProt Q07343); test: qHTS Assay for Inhibitors of PDE-IV (AID 607; active = well fitted activation curve with a large enough effect in the main read-out, with a control signal flat, not every such curve was filed as active)
# 3',5'-cyclic-AMP phosphodiesterase 4B (Homo sapiens), sequence (Q07343 whole entry, looked up): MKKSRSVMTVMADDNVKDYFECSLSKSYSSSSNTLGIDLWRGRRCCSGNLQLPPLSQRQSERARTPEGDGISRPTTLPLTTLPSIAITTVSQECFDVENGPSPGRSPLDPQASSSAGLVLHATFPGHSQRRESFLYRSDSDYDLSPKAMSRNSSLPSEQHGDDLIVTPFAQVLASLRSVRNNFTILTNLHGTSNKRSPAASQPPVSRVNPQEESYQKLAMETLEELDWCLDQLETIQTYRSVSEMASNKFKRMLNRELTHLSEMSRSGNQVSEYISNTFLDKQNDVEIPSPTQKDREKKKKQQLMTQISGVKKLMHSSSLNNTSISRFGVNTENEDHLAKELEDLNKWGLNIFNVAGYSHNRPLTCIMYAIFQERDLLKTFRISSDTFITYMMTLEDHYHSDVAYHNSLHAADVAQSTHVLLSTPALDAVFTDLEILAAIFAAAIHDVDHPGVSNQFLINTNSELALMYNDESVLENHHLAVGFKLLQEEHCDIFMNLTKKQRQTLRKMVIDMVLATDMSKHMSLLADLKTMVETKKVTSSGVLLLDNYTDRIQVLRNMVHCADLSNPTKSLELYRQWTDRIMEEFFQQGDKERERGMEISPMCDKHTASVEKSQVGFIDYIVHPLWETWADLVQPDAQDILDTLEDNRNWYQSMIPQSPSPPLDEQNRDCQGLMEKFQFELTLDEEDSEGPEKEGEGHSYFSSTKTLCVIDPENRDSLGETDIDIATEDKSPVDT
# Procedure, shortened: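 Live HEK293 cells with a modified cyclic nucleotide-gated (CNG) channel report intracellular cAMP via membrane-potential dye fluorescence (ex 535/em 590 nm). Endogenous PDE-IV was targeted. Compounds were tested at up to 22.9 uM final; RO 20-1724 100 uM served as control.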
# [7] = qHTS Assay for Identification of Small Molecule Agonists for Thrombopoietin (TPO) Signaling Pathway (AID 917; active = well fitted curve in the direction sought with a large enough effect; an effect the other way counts as inactive or inconclusive)
# Procedure, shortened: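 Activators of TPO signaling were sought in murine Ba/F3 cells transfected with the human receptor, using a luciferase gene driven by the Glycoprotein IIb promoter; 24-hr compound exposure at 37 C alongside 26 pM TPO, in IL-3-free medium.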
# [8] = molecular target: Muscarinic acetylcholine receptor M1 (Rattus norvegicus) (UniProt P08482); test: qHTS Assay for Antagonists of Acetylcholine Muscarinic M1 Receptor: Kinetic Measurement of Intracellular Calcium Response (AID 943; active = well fitted curve in the direction sought with a large enough effect; an effect the other way counts as inactive or inconclusive;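 also: Fluo-4 calcium signal as peak divided by basal fluorescence over 4 min; nearly all actives have a fitted effect of over 75% in size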)
# Muscarinic acetylcholine receptor M1 (Rattus norvegicus), sequence (P08482 whole entry, looked up): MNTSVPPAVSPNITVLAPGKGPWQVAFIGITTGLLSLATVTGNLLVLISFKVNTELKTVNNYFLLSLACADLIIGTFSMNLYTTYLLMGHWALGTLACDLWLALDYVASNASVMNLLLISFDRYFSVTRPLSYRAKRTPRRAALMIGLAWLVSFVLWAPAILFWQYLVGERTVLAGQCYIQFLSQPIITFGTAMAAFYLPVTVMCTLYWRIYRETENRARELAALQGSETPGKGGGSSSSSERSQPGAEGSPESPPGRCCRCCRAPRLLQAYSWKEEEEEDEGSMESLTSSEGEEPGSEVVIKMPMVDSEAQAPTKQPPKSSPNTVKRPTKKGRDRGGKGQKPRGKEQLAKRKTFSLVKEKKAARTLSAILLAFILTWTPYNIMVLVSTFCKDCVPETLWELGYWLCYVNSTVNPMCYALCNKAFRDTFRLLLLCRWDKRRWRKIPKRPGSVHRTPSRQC
# Procedure, shortened: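 CHO cells stably expressing rat M1 were loaded with no-wash Fluo-4 dye for 1 h at 37C, pre-incubated 10 min with compound, then challenged with EC80 carbachol (100 nM final); kinetic calcium read 4 min, peak/basal ratio.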
# [9] = molecular target: Muscarinic acetylcholine receptor M1 (Rattus norvegicus) (UniProt P08482); test: qHTS Assay for Antagonists of Acetylcholine Muscarinic M1 Receptor: Measurement of IP-One Response (AID 944; active = well fitted curve in the direction sought with a large enough effect; an effect the other way counts as inactive or inconclusive; also: nearly all actives have a fitted effect of over 75% in size)
# Procedure, shortened: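 CHO cells expressing rat M1 receptor, recovered overnight, were pre-incubated 10 min with compound, then stimulated 30 min with carbachol at EC80 (200 nM) in LiCl-containing buffer, pH 7.4. IP1 accumulation was read by HTRF (620/665 nm).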
# [10] = molecular target: Pyruvate kinase PKM (Homo sapiens) (UniProt P14618); test: qHTS Assay for Activators of Human Muscle Pyruvate Kinase (AID 954; active = well fitted curve in the direction sought with a large enough effect, not every such curve was filed as active)
# Pyruvate kinase PKM (Homo sapiens), sequence (P14618 whole entry, looked up): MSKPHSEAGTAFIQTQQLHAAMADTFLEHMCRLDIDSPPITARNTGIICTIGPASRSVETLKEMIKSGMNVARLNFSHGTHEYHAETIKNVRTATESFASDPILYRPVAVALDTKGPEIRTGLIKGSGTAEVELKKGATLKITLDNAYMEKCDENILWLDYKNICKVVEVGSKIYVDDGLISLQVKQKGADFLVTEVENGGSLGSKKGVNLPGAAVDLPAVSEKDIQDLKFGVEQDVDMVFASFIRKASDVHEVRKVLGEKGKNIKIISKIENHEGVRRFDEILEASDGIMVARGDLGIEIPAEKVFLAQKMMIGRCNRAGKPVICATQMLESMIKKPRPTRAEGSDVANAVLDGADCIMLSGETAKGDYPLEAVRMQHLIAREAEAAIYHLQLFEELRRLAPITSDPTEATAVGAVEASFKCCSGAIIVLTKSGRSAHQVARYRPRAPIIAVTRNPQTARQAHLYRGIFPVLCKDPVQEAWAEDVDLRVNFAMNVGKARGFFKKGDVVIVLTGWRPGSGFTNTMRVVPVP
# Procedure, shortened: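 Enzyme was run at intermediate activity so both inhibitors and activators could be detected. ATP formed from ADP and PEP by 0.1 nM human PKM2 during a 1 h room-temperature incubation was quantified by coupled luciferase luminescence.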
# [11] = molecular target: Alpha-galactosidase A (Homo sapiens) (UniProt P06280); test: Counterscreen for Glucocerebrosidase Inhibitors: qHTS Assay for Human alpha-Galactosidase at pH 4.5 (AID 992; active = well fitted curve in the direction sought with a large enough effect; an effect the other way counts as inactive or inconclusive)
# Alpha-galactosidase A (Homo sapiens), sequence (P06280 whole entry, looked up): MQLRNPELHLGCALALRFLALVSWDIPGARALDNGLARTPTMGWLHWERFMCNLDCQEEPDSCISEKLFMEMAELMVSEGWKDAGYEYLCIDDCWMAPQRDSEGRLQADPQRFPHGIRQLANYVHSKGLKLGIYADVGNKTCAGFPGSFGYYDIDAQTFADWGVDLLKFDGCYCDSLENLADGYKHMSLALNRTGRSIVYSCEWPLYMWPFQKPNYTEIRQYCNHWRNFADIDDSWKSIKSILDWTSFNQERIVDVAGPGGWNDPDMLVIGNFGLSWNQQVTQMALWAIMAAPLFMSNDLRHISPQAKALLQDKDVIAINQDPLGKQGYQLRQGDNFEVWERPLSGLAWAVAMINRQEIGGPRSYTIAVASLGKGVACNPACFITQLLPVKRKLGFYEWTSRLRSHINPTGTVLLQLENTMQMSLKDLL
# Procedure, shortened: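 Read-out is 4-methylumbelliferone fluorescence (365 nm excitation, 440 nm emission) after a pH 10 NaOH/glycine stop. Reactions held 2 nM enzyme and 80 uM substrate at pH 4.5 for 20 min at room temperature.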
# [12] = molecular target: alpha-glucosidase (Oryza sativa, rice) (UniProt Q653V4); test: Counterscreen for Glucocerebrosidase Inhibitors: qHTS Assay for Rice alpha-Glucosidase at pH 5.0 (AID 997; active = well fitted curve in the direction sought with a large enough effect; an effect the other way counts as inactive or inconclusive)
# Procedure, shortened: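 Rice alpha-glucosidase (4 nM final) with 400 uM 4-methylumbelliferyl-alpha-D-glucopyranoside in citrate buffer pH 5.0, 20 min at room temperature, stopped at pH 10; fluorescence 365/440 nm, compounds 0.7 nM–77 uM, AC50 from Hill fits.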
# [13] = molecular target: Glucocorticoid receptor (Homo sapiens) (UniProt P04150); test: GR-EFC Redistribution (AID 451; calls by dose curve; also: potency is read from the fitted curve at half-maximal effect); settings: CHO-K1 GR-EFC translocation, beta-gal luminescence, 2 h
# Procedure, shortened: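 CHO-K1 cells stably expressing nuclear-localized β-gal enzyme acceptor and GR fused C-terminally to the enzyme donor fragment; ligand-driven nuclear translocation restores β-gal by complementation. Compounds titrated up to 46 uM final, 2 h at 37 °C; luminescence read.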
# [14] = molecular target: Pyruvate kinase (Leishmania mexicana) (UniProt Q27686); test: qHTS Validation Assay for Inhibitors of Leishmania Mexicana Pyruvate Kinase (AID 945; active = well fitted curve in the direction sought with a large enough effect; an effect the other way counts as inactive or inconclusive)
# Procedure, shortened: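 Mutant LmPYK (E451W), 0.2 nM, plus 0.5 mM PEP and 0.1 mM ADP in 50 mM imidazole pH 7.2 containing 0.01% Tween 20 and 0.05% BSA. Incubated 1 h at room temperature; luminescence via PKLight, normalized to DMSO.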
# [15] = molecular target: Mitogen-activated protein kinase 10 (Mus musculus) (UniProt Q61831); test: JNK3 AlphaScreen Assay (AID 530);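 also: kinase came from lysate of stimulated human HepG2 cells; signal reports phosphorylation of biotinylated GST-cJun 1-79 at Ser73 with 10 µM ATP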
# Procedure, shortened: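 JNK3 came from HepG2 lysates pre-activated with IL-1beta and TNF-alpha and phosphorylated biotinylated GST-cJun (1-79) at 10 uM ATP, pH 7.6, room temperature. Compounds were titrated. AlphaScreen signal used anti-phospho-cJun (Ser73) antibody.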
# [16] = molecular target: Cytochrome P450 2C9 (Homo sapiens) (UniProt P11712); test: qHTS Assay for Inhibitors and Substrates of Cytochrome P450 2C9 (AID 883; active = well fitted curve in the direction sought with a large enough effect; an effect the other way counts as inactive or inconclusive; also: nearly all actives have a fitted effect of over 60% in size)
# Procedure, shortened: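 A luminogenic readout tracked human CYP2C9 (10nM) converting deoxyluciferin (100uM, at KM) in 25mM KPO4 during 60 min at 37C with regenerated NADPH. Values normalized to 57uM sulphaphenazole as complete inhibition.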
# [17] = molecular target: Cytochrome P450 2D6 (Homo sapiens) (UniProt P10635); test: qHTS Assay for Inhibitors and Substrates of Cytochrome P450 2D6 (AID 891; active = well fitted curve in the direction sought with a large enough effect; an effect the other way counts as inactive or inconclusive;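 also: luciferin methyl ether substrate demethylated by CYP2D6 with NADPH regeneration; nearly all actives have a fitted effect of over 60% in size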)
# Cytochrome P450 2D6 (Homo sapiens), sequence (P10635 whole entry, looked up): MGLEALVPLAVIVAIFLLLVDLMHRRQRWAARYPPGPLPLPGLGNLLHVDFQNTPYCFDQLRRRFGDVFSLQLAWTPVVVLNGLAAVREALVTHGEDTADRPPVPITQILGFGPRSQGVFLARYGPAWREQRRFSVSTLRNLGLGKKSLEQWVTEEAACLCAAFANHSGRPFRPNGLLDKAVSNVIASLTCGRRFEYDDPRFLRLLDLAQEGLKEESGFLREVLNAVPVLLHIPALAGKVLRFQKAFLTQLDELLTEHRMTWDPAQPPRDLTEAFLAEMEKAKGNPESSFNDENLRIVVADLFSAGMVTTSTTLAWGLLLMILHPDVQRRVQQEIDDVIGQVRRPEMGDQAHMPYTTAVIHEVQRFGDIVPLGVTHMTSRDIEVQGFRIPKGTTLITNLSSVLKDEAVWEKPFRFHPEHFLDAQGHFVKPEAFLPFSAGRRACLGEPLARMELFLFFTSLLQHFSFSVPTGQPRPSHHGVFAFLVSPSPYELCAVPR
# Procedure, shortened: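 Human CYP2D6 (5 nM) with 30 uM Luciferin-ME EGE (at Km) in 100 mM KPO4, compound preincubated 10 min, then NADPH regeneration system for 60 min at room temperature. Luciferin read by luminescence; normalized to 1.43 uM quinidine.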
# [18] = molecular target: Cytochrome P450 2C19 (Homo sapiens) (UniProt P33261); test: qHTS Assay for Inhibitors and Substrates of Cytochrome P450 2C19 (AID 899; active = well fitted curve in the direction sought with a large enough effect; an effect the other way counts as inactive or inconclusive; also: nearly all actives have a fitted effect of over 60% in size; also: potency is read from the fitted curve at half-maximal effect)
# Cytochrome P450 2C19 (Homo sapiens), sequence (P33261 whole entry, looked up): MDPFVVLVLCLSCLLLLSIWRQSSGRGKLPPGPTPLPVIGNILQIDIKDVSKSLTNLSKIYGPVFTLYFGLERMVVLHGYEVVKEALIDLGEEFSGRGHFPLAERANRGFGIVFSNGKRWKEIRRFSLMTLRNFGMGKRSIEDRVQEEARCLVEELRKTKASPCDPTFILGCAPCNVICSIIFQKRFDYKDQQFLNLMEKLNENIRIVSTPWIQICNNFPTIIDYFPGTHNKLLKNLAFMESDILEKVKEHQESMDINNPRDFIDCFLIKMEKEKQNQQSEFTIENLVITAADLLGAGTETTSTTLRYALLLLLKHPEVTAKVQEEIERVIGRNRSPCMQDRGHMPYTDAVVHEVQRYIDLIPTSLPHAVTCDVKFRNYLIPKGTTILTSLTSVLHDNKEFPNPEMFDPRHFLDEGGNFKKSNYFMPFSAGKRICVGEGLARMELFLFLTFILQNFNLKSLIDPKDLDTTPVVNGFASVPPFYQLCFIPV
# Procedure, shortened: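 NADPH-dependent conversion of Luciferin-H EGE (10uM, at KM) by 5nM enzyme in 50mM KPO4, 60 min at 37C following 10 min compound preincubation. Stopped with luciferin detection buffer; luminescence read after 20 min.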
# [19] = molecular target: Guanine nucleotide-binding protein G(i) subunit alpha-1 (Homo sapiens) (UniProt P63096); test: qHTS Assay for Inhibitors of RGS12 GoLoco Motif Activity (Green Fluorophore) (AID 879; active = well fitted curve in the direction sought with a large enough effect; an effect the other way counts as inactive or inconclusive;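 also: negative values mean loss of peptide binding seen as reduced polarization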)
# Guanine nucleotide-binding protein G(i) subunit alpha-1 (Homo sapiens), sequence (P63096 whole entry, looked up): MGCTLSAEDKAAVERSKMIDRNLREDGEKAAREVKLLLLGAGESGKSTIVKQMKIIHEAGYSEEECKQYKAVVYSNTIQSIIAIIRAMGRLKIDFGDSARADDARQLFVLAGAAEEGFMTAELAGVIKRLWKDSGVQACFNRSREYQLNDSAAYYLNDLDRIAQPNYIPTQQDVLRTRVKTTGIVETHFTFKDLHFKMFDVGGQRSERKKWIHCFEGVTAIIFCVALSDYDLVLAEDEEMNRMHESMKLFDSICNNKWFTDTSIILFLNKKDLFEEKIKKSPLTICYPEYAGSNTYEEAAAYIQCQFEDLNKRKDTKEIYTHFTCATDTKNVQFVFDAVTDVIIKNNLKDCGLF
# Procedure, shortened: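 Fluorescence polarization assay: 50 nM Gαi1 with 10 nM FITC-labeled RGS12 GoLoco peptide in 10 mM Tris pH 7.5, 150 mM NaCl, 0.1 mM GDP, 0.05% NP40, 10 min at room temperature with compound.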
Structure (SMILES),"activity change, negative = inhibition [1]",Potency [2],"activity change, negative = inhibition [3]","activity, negative = inhibition [4]",Potency [5] [µM],Potency [6],outcome [7],Potency [8],Potency [9],outcome [10],outcome [11],Potency [12],Potency [13] [µM],outcome [14],Potency [15],Potency [16],Potency [17],Potency [18],"activity change, negative = inhibition [2]",outcome [19]
C=C/C(C)=C/[C@]1(C)SC(=O)C(C)=C1O,-3.15% [at 38 µM],inactive,11.1% [at 38 µM],-7.1% [at 38 µM],> 46,inactive,inactive,inactive,inactive,inactive,inactive,inactive,,,,,,,,
CC(C)[C@H]1C(=O)C(C(N)=O)=C(O)[C@]2(O)C(=O)C3=C(O)c4c(O)ccc(N(C)C)c4C[C@H]3C[C@@H]12,0.478% [at 38 µM],inactive,8.64% [at 38 µM],1.38% [at 38 µM],> 46,inactive,,inactive,inactive,inactive,inactive,inactive,> 46,inactive,,,,,,
CC(=O)OCC(=O)[C@@]1(O)CC[C@@H]2[C@@H]3CCC4=CC(=O)CC[C@@]4(C)[C@H]3C(=O)C[C@]21C,4.78% [at 38 µM],inactive,5.8% [at 38 µM],-12.6% [at 38 µM],,inactive,,,,,,,> 46,,inactive,inactive,inactive,inactive,,
CN(Cc1cc(C(C)(C)C)cc(Br)c1O)Cc1cc(C(C)(C)C)cc(Br)c1O,-2.5%,3.16 µM (active),11.8%,7.17%,,inactive,,,,,,,> 9.22,,inactive,,,3.16 µM (active),,
COc1cc(-c2[o+]c3cc(O)cc(O)c3cc2O)cc(O)c1O,19.4%,,20.3%,0.423%,,inactive,,,,,,,,,inactive,,,,-19.9% [at 2.29 µM],
OC[C@@H]1O[C@H](O)[C@@H](Cl)[C@H](O)[C@@H]1O,-0.164% [at 38 µM],inactive,4.5% [at 38 µM],14% [at 38 µM],> 46,inactive,inactive,inactive,inactive,inactive,inactive,inactive,> 46,,,,,,,inactive
